Screens: PubChem, National Center for Advancing Translational Sciences (NCATS)
Compounds with a hit are over-represented: about 11% of the library has one in this group of screens.
CBFb-RUNX1 inh: inhibitors of human CBF-beta and RUNX1 interaction. 230,000 tested, under 10 active. Q01196+Q13951. Potency, µM (doses to about 59.8 µM), inactives show top-dose activity, negative = inhibition, usual class: inhibitors. AlphaScreen CBFb-His/RUNX1-biotin binding, biochemical. AID 1477; note: % of control where 0% means no effect
Target sequence (Q01196 whole entry, looked up): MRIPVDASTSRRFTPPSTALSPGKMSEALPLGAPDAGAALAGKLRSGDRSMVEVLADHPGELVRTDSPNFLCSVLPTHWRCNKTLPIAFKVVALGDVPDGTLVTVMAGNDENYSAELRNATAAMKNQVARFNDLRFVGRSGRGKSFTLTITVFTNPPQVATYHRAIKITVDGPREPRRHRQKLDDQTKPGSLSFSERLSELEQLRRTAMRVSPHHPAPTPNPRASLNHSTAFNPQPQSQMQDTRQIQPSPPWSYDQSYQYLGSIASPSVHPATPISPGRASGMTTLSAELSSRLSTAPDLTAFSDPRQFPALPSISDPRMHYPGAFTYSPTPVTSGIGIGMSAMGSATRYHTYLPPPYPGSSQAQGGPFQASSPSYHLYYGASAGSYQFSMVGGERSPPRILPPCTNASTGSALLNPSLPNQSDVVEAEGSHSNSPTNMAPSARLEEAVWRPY
Target sequence (Q13951 whole entry, looked up): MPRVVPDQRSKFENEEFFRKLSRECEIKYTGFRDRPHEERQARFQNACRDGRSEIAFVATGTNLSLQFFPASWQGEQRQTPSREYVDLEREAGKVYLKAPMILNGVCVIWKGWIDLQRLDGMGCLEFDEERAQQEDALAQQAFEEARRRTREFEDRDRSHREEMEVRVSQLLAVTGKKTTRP
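AlphaScreen binding: CBFb-His and RUNX1-biotin (30 nM each) preincubated 20 min, compound added for 15 min, then nickel and streptavidin beads for 90 min, all at room temperature. Disruption of the interaction by any mechanism counts as activity.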
HttQ103 aggreg: mutant huntingtin aggregation inhibition; PC12 HttQ103-GFP aggregates, Acumen cytometry, 40 h; Potency, µM (top dose mostly 46.1 µM), without a hit: at the top dose activity change, negative = inhibition, usual class: inhibitors; 220,000 tested, 1.1% active; AID 1688; note: potency is the fitted concentration of half-maximal effect; % is set by controls: 0 for no effect and ±100 for the full control effect; nearly all actives have a fitted effect of over 60% in size
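Aggregate formation scored by laser-scanning cytometer (488 excitation, 500–530 emission) in lysed PC12 cells expressing Q103-GFP after 100 nM tebufenozide induction; library tested in dose series, with ATPLite reagent added in the multiplex.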
PNC inhibitor: blocks assembly of the perinucleolar compartment. 140,000 tested, 3.1% active. activity change (PNC), negative = inhibition, % at 10 µM. PC3M PTB-GFP, PNC prevalence imaging, 16 h; stronger effect = lower value;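 active = readout at or below -70, meaning at least 70% loss of cells showing the perinucleolar compartment, a nuclear body marking cancer cells; inconclusive = readout between -30 and a set limit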;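 note: plate controls were DMSO wells for no effect and camptothecin positive control wells for full effect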
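Read-out is percentage of cells bearing a perinucleolar compartment, from automated 20x imaging of fixed, Hoechst-stained PC3M PTB-GFP cells. Cells were seeded 4 h, then exposed 16 h to compound (23 nl of library stock) in duplicate plates.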
ALDH1A1 block: blocks purified human ALDH1A1 activity; P00352; Purified ALDH1A1, NADH fluorescence, propionaldehyde substrate; Potency, µM (top dose mostly 75.3 µM), inactives show at the top dose activity, negative = inhibition, actives largely listed as inhibitors; 220,000 tested, 7.3% active; active = well fitted inhibition curve with a large enough effect, not every such curve was filed as active; inconclusive = small, poorly fitted or top-dose-only effect, or another doubt; inactive = no such curve, though single readings can be large or run the other way;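 note: potency is the fitted concentration of half-maximal effect; plate controls were no enzyme wells and a reference inhibitor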
HPGD block: inhibitors of human 15-hydroxyprostaglandin dehydrogenase (HPGD); 150,000 tested, 4.3% active; purified HPGD, NADH fluorescence kinetic, PGE2 substrate; AID 894; Potency, µM, without a hit: top-dose activity change, negative = inhibition, usual class: inhibitors; P15428; active = well fitted inhibition curve with a large enough effect, not every such curve was filed as active; inconclusive = small, poorly fitted or top-dose-only effect, or another doubt; inactive = no such curve, though single readings can be large or run the other way; note: potency is the fitted concentration of half-maximal effect; % is set by controls: 0 for no effect and ±100 for the full control effect
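NADH formation kinetics: reaction with 30 uM PGE2 and 1 mM NAD+ (final), 20 nM enzyme, Tris-HCl pH 8 with Tween 20, after 15 min compound preincubation at room temperature. Fluorescence change, last versus first of five reads.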
HTT ATP protect: protects HTT-Q103 PC12 cells, measured by ATP; PC12 HTT-Q103 induced, cytoprotection, ATP luminescence, 40 h; Potency, µM (highest dose often 56.4 µM), inactives show cytoprotection (ATP increase), hits mostly activators; 230,000 tested, 0.14% active; AID 1471; note: potency is the fitted concentration of half-maximal effect; % of control where 0% means no effect; nearly all actives have a fitted effect of over 45% in size
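Cells were plated at 1500 per well in phenol red-free DMEM with 5% equine and 5% calf serum. Tebufenozide (100 nM final) and compounds were added, then ATPlite reagent, and luminescence was read.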
Active calls of the source: *; ? = inconclusive; . = no result given; [ ] = dose if it differs, or a comment. Unless noted, calls come from the whole dose curve; as a rule, active = well fitted curve in the direction sought with a large enough effect; inconclusive = small, poorly fitted or top-dose-only effect, or another doubt; inactive = no such curve, though single readings can be large; an effect the other way counts as inactive or inconclusive.

SMILES	CBFb-RUNX1 inh	HttQ103 aggreg	PNC inhibitor	ALDH1A1 block	HPGD block	HTT ATP protect
CC(Sc1nnc(NCc2ccccc2)s1)C(=O)Nc1ccc2c(c1)C(=O)c1ccccc1C2=O (configuration not stated)	-5.1%	-14.4%	-24.1	2.82µM*	14.1µM*	-4.7%[10 µM]
CCCCOC(OCCCC)[C@H](O)CSc1ccc2ccccc2c1	22.5%[13.1 µM]	.	.	4.1%[13.5 µM]	.	-1.5%[10 µM]
COc1ccc(CNC(=O)COC(=O)CC2CCCC2)cc1	-5.0%	2.9%	-22.4	7.94µM*	-12.3%	-8.9%[0.074 µM]
O=S(=O)(c1c(Cl)sc(Cl)c1Br)N1CCCC1	12.1%	19.0%[9.22 µM]	.	14.1µM*	.	2.3%[10 µM]
Cc1ncn(-c2ccccc2O)c1C	.	.	.	?	?	-1.8%[10 µM]
CC(=O)NC(=S)Nc1sc2c(c1C(N)=O)CCC(C)C2 (configuration not stated)	-5.6%	-4.0%[9.22 µM]	.	8.91µM*	.	-23.0%[10 µM]
COc1cc(NC(=O)Cn2c(=O)n(CC3CCCO3)c(=O)c3ccccc32)cc(OC)c1 (configuration not stated)	2.9%	32.0%	.	?	.	-27.0%
CN(C)S(=O)(=O)Oc1cccc(C(=O)Nc2ccc(Cl)cc2)c1	1.8%	?	19.4	15.8µM*	-17.2%	-40.4%
CCCCCCCCCCC(C)=O	1.5%	.	.	.	.	.
CCCC[C@H](NC(=O)[C@H](CO)NC(=O)[C@H](Cc1ccc(O)cc1)NC(=O)[C@H](CO)NC(C)=O)C(=O)N[C@@H](CCC(=O)O)C(=O)N[C@@H](Cc1cnc[nH]1)C(=O)N[C@H](Cc1ccccc1)C(=O)N[C@@H](CCCNC(=N)N)C(=O)N[C@@H](Cc1c[nH]c2ccccc12)C(=O)NCC(=O)N[C@@H](CCCCN)C(=O)N1CCC[C@H]1C(=O)N[C@H](C(N)=O)C(C)C	2.9%	.	.	.	.	.
COc1ccc(C2=NN(C(C#N)c3ccc(OC)cc3)C(c3ccccc3)C2)cc1 (configuration not stated)	6.3%	-20.4%	13.9	22.4µM*	-5.9%	12.0%[10 µM]
Nc1sc(-c2ccccc2)c(Cc2ccccc2)c1C(=O)O	-13.7%	4.2%	.	10µM*	.	-15.6%
COc1ccc(NC(=O)Nc2nc(C)cc(C)n2)c(OC)c1	7.8%	28.2µM*	.	.	.	.
COc1cccc(C(=O)CN(C(=O)c2ccc(Cl)cc2Cl)N2C(=O)c3ccccc3C2=O)c1	-0.1%	9.8%	44.8	15.8µM*	-14.7%	5.5%[10 µM]
C=CCc1cccc(C2C(C)CCC3C(=O)N4C(Cc5c([nH]c6ccccc56)C4c4cc(OC)c(OC)c(OC)c4)C(=O)N32)c1 (configuration not stated)	5.0%[13.1 µM]	.	.	9.2%[13.5 µM]	.	9.7%[10 µM]
Cc1ccccc1NC1=C/C(=N\S(=O)(=O)c2cccs2)c2ccccc2C1=O	.	1.41µM*	-28.8	?	-23.1%	-111.4%
COc1ccccc1C1=NNC(=Nc2cccc(S(=O)(=O)N(C)C)c2)SC1	.	11.2µM*	.	35.5µM*	.	?
CC[n+]1c(C=C2C=C(C)OC(C)=C2)sc2ccccc21	1.1%	3.98µM*	.	?	.	-97.2%
Cc1ncc(COP(=O)(O)O)c(CN)c1O	.	12.0%	.	.	.	22.5%
COc1ccc(OCC(=O)N(C)Cc2ccccc2)cc1	4.3%	1.5%[9.22 µM]	32.5	-16.8%	-4.0%	-7.0%
CCOc1ccc(N(CC(=O)Nc2nccs2)S(=O)(=O)c2c(C)[nH]c(=O)[nH]c2=O)cc1	10.0%	14.8%	.	-11.2%	.	-2.3%
O=C1CC(N2CCCCCC2)C(=O)N1c1ccc(F)cc1 (configuration not stated)	4.4%	8.7%	.	12.6µM*	.	-13.6%
O=c1c2c3c(sc2n(CCN2CCCC2)c(=O)n1Cc1ccco1)CCCCC3	3.0%	?	-6.4	5.01µM*	-9.8%	-2.0%
CCC(C)CCCCNC1=NCCS1 (configuration not stated)	-6.4%	-13.5%	.	1.6%	.	-20.7%
O=C(OCc1nnc(-c2ccccc2)o1)c1cc(=O)c2ccccc2o1	-7.2%	14.5%	?	9.4%	-9.3%	-20.3%
SMILES	CBFb-RUNX1 inh	HttQ103 aggreg	PNC inhibitor	ALDH1A1 block	HPGD block	HTT ATP protect
COc1cc(C(=O)N2CCN(c3cccc(C)c3C)CC2)cc(OC)c1OC	-3.2%	2.8%	-121.7*	-5.5%	-9.7%	-50.8%
Cc1c(C(=O)N2CCCC2)nnn1-c1nonc1N	8.2%	6.5%	6.1	25.1µM*	-29.8%	-12.2%[10 µM]
COc1ccc2[nH]cc(CCNc3cc(-c4ccccc4OC)ncn3)c2c1	.	.	.	5.5%	.	?
O=C1CN(C(=O)COC(=O)COc2ccc3c(c2)CCC3)c2ccccc2N1	1.4%	-4.7%	-8.2	?	14.1µM*	0.8%
COc1ccc(NC(=O)/C(C#N)=C/c2c(C)nn(-c3ccc(F)cc3)c2Cl)cc1Cl	-0.3%	2.0%	-83.4*	8.7%	-13.4%	-20.3%[10 µM]
Cc1cccc(CNc2ncnc3ccc(-c4ccc(C(=O)N(C)C)cc4)cc23)c1	.	.	.	?	?	-33.4%
COc1ccc(N2C(=O)CC(Nc3ccc(N4CCOCC4)cc3)C2=O)c(OC)c1 (configuration not stated)	-15.6%	2.8%	-87.9*	?	-0.9%	-17.3%
C=CCc1cccc(/C=N/NC(=O)CCC(=O)Nc2ccc(F)cc2)c1O	14.9%	?	44.6	1.3%	-15.9%	-10.9%[10 µM]
Cc1ccc2occ(/C=C/C(=O)c3ccccc3O)c(=O)c2c1	-3.0%	-9.5%	73.6	7.94µM*	-16.7%	-15.3%
CC(=O)NS(=O)(=O)c1ccc(NC(=S)NC(=O)CC(C)C)cc1	4.0%	-22.7%[9.22 µM]	.	8.6%	.	-10.6%[10 µM]
Cc1ccnc(SCC(=O)c2ccc(Br)cc2)c1C#N	?	2.5%	41.0	?	28.2µM*	.
C[C@H]1C[C@]2(O[C@@H]2C)C(=O)O[C@@H]2CCN(C)C/C=C(/COC(=O)[C@]1(C)O)C2=O	-5.7%[21.7 µM]	.	.	6.4%	-5.3%	-20.9%[1.9 µM]
O=C(CCN1C(=O)c2ccccc2C1=O)N1CCN(C2c3ccccc3-c3ccccc32)CC1	5.9%	-27.2%	42.2	3.5%	-8.1%	12.6%[10 µM]
O=C(c1ccc(Cc2nc3ccccc3[nH]2)cc1)N1CCOCC1	.	.	.	-4.9%	-7.2%	.
[O-][n+]1c2c(nc3c1-c1ccccc1C3O)CCCC2 (configuration not stated)	3.4%	-0.8%[9.22 µM]	.	?	.	2.6%[10 µM]
COc1ccc(C(=O)/C(Br)=C/C(=O)O)cc1	.	17.7%	.	.	.	?
O=c1c2ccccc2sn1-c1cc(S(=O)(=O)N2CCOCC2)ccc1N1CCOCC1	-1.4%	?	?	0.0562µM*	0.794µM*	-100.9%
CC(C)[C@H](NC(=O)c1ccccc1)C(=O)OCC(=O)NCCC1=CCCCC1	3.3%	2.3%	0.8	?	-4.2%	.
COc1ccc(N(CC(=O)NCc2ccc(C)cc2)S(=O)(=O)c2c(C)nn(C)c2C)cc1	-1.0%	30.2%	?	25.1µM*	-9.5%	.
